Here are results for 21 compounds from PubChem BioAssay (Tox21).

Assay [1] is described as follows: A CellTox Green Cytotoxicity Assay to monitor cytotoxicity in HEK293 cells - 40 hour (AID 1224871). Note: nearly all actives have a fitted effect of over 45% in size. Note: potency is the fitted concentration of half-maximal effect. Summed up:
(§1)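 Nonlytic real-time cytotoxicity: HEK293 + CellTox Green reagent plated, 5 h preincubation, pintool compound addition (23 nL in DMSO), 37 C for 40 h, fluorescence measured at successive time points.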

Assay [2] is described as follows: qHTS RealTime-Glo MT Cell Viability Assay in HEK293 cells - 16 hour (AID 1224872). Note: nearly all actives have a fitted effect of over 50% in size. Note: potency is the fitted concentration of half-maximal effect. In a few lines:
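Assay medium contained NanoLuc luciferase plus cell-permeant prosubstrate, added with HEK293 cells at 600 cells/well. After 5 h at 37 C/5% CO2 compounds were added; plates stayed at 37 C for 40 h with serial luminescence reads.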

A short description of assay [3]: qHTS RealTime-Glo MT Cell Viability Assay in HepG2 cells - 8 hour (AID 1224873). Note: nearly all actives have a fitted effect of over 55% in size. In a few lines:
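HepG2 cells mixed with RealTime-Glo MT reagents (NanoLuc plus cell-permeant prosubstrate) were seeded at 600 cells/well, incubated 5 h at 37 C/5% CO2, then pinned with compounds in DMSO; nonlytic luminescence tracked viability during 40 h treatment.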

Assay [4] is described as follows: qHTS RealTime-Glo MT Cell Viability Assay in HEK293 cells - 40 hour (AID 1224874). Note: nearly all actives have a fitted effect of over 50% in size. Note: potency is the fitted concentration of half-maximal effect. The following applies: RealTime-Glo luminescence; max response: active compounds read low. Summed up: (§2)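 Cells were seeded together with NanoLuc luciferase and a prosubstrate that viable cells reduce to a luciferase substrate. After a 5 h incubation at 37 C/5% CO2, compounds were added and luminescence was measured repeatedly during 40 h of treatment.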

Assay [5] in a line: A CellTox Green Cytotoxicity Assay to monitor cytotoxicity in HEK293 cells - 24 hour (AID 1224875). Note: series mostly up to about 77 µM; nearly all actives have a fitted effect of over 45% in size. Summed up:
as §1

Assay [6] in a line: A CellTox Green Cytotoxicity Assay to monitor cytotoxicity in HepG2 cells - 16 hour (AID 1224876). Note: nearly all actives have a fitted effect of over 45% in size. In a few lines: (§3)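 Read-out is fluorescence of a cyanine dye excluded from live cells that stains DNA of dead HepG2 cells, with signal proportional to cytotoxicity. Plates were read at 0, 8, 16, 24, 32 and 40 h after compound addition.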
Assay [7] can be described thus: qHTS RealTime-Glo MT Cell Viability Assay in HepG2 cells - 32 hour (AID 1224877). Note: nearly all actives have a fitted effect of over 55% in size. Summed up: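 qHTS, HepG2, 600 cells/well, RealTime-Glo (NanoLuc + prosubstrate) added with cells; 5 h preincubation; DMSO compound addition; 37 C; luminescence at 0/8/16/24/32/40 h.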
Assay [8] can be described thus: A CellTox Green Cytotoxicity Assay to monitor cytotoxicity in HepG2 cells - 24 hour (AID 1224878). Note: nearly all actives have a fitted effect of over 45% in size. Summed up: as §3
The nature of assay [9]: A CellTox Green Cytotoxicity Assay to monitor cytotoxicity in HepG2 cells - 40 hour (AID 1224879). Note: nearly all actives have a fitted effect of over 40% in size. Summed up: as §3
Assay [10] can be described thus: qHTS RealTime-Glo MT Cell Viability Assay in HEK293 cells - 0 hour (AID 1224880). Note: nearly all actives have a fitted effect of over 45% in size. Note: potency is the fitted concentration of half-maximal effect. In a few lines:
as §2

Each structure is given as a SMILES string. Records with an inconclusive call do not appear. Unmarked numbers belong to inactive results. Calls of active or inactive are those of the source. Calls come from the whole dose curve; as a rule, active = well fitted curve in the direction sought with a large enough effect in the repeat runs; inconclusive = weak or mixed curves; inactive = no such curve, though single readings can be large; an effect the other way counts as inactive or inconclusive.
% is set by controls: 0 for no effect and ±100 for the full control effect.

Take `CC(=O)c1cc2ccccc2s1`: the Potency entry in assay [1], in [2], in assay [3], in assay [5], in [6] and in assay [7] was “inactive” in each case. Also, the Potency result in assay [8], in [9] and in assay [10] was “inactive” throughout. For the same compound, in assay [4], the max response is 2.63%.

Take `CCOC(=O)/C=C/C(=O)OCC`: the Potency entry in [1], in [2], in [3], in assay [5], in [6] and in [7] was “inactive” throughout. In addition, the Potency entry in assay [8], in [9] and in assay [10] was “inactive” each time. In [4], the max response was 11.5%.

In the case of `CC(CC1c2ccccc2CCc2ccccc21)CN(C)C` (stereo unspecified), the Potency result in assay [1], in [2], in assay [3], in assay [5], in assay [6] and in assay [7] was “inactive” in each case. Besides, in assay [10], the Potency entry was “inactive”.

For `C=C1CCC2CC1C2(C)C` (stereo unspecified), the Potency result in assay [1], in [3], in [5], in [6], in assay [7] and in assay [8] was “inactive” throughout. In [9], the Potency entry is “inactive”. In addition, the max response in [4] was 0.0757%.

As for `CC[N+](CC)(CCNC(=O)C(=O)NCC[N+](CC)(CC)Cc1ccccc1Cl)Cc1ccccc1Cl`, the Potency result in [1], in assay [3], in [5], in [6], in assay [7] and in assay [8] was “inactive” in each case. Also, the Potency entry in assay [9] and in assay [10] was “inactive” throughout. Also, the max response in [4] was 0.73%.

As for `CC(C)(C)C(=O)C(=O)O`, the Potency result in assay [1], in assay [3], in assay [6], in assay [7], in assay [8] and in [10] was “inactive” each time. In assay [4], the max response was 0.984%.

As for `CC(O)c1ccccc1` (stereo unspecified), the Potency entry in assay [1], in [3], in [5], in assay [6], in [7] and in [8] was “inactive” throughout. For the same compound, the Potency entry in [9] and in assay [10] was “inactive” each time. Further, the max response in assay [4] was 19.3%.

As for `N#CCc1ccc(Cl)cc1Cl`, the Potency entry in [1], in assay [3], in assay [5], in assay [6], in [7] and in assay [8] was “inactive” each time. Besides, the Potency entry in [9] was “inactive”. Also, the max response in assay [4] was -14.5%.

`C=C(C)C(=O)OCCOCCOC(=O)C(=C)C`: the Potency entry in assay [1], in assay [3], in assay [5], in assay [6], in assay [7] and in [8] was “inactive” throughout. The Potency entry in assay [9] and in assay [10] was “inactive” in each case. In addition, the max response in assay [4] is 1.33%.

Regarding `CCCCCCNC(=O)n1cc(F)c(=O)[nH]c1=O`, the Potency entry in assay [1], in assay [3], in assay [5], in assay [6], in assay [7] and in [8] was “inactive” in each case. In assay [9], the Potency result is “inactive”. Moreover, the max response in [4] is -6.08%.

As for `Cc1ccc(OC(=O)c2ccccc2O)cc1`, in [1], the Potency was 49 µM (active). Also, the Potency result in assay [3], in [5], in [6], in assay [7], in assay [8] and in assay [9] was “inactive” each time. Also, the Potency entry in assay [10] was “inactive”. Moreover, in assay [4], the max response is -11.7%.

For the compound `CCC1CO1` (stereo unspecified), the Potency result in assay [1], in [3], in assay [5], in assay [6], in [7] and in [8] was “inactive” throughout. In addition, the Potency entry in assay [9] and in assay [10] was “inactive” each time. Further, the max response in [4] was 4.39%.

On to `CC=C(Cl)Cl`, for which the Potency entry in assay [1], in assay [3], in assay [6], in assay [7], in assay [8] and in assay [9] was “inactive” throughout. Further, the Potency result in assay [10] is “inactive”. For the same compound, the max response in [4] was 12.6%.

On to `CC(C)(C)CC(=O)OCC(=O)[C@@]1(O)CC[C@H]2[C@@H]3CCC4=CC(=O)C=C[C@]4(C)[C@H]3[C@@H](O)C[C@@]21C`, for which the Potency entry in assay [1], in assay [3], in [6], in assay [7], in assay [8] and in [9] was “inactive” each time. The figures for the Potency in assay [4] and in assay [10] were 19 µM (active) and 7.56 µM (active), respectively.

For `O=C(OCC(O)CO)c1ccccc1Nc1ccnc2cc(Cl)ccc12` (stereo unspecified), the Potency entry in [1], in assay [3], in assay [5], in assay [8] and in [9] was “inactive” each time. Further, in [4], the Potency is 8.49 µM (active).

In the case of `CCCCN(CCCC)C(C(N)=O)c1ccc(OC)cc1` (stereo unspecified), the Potency entry in [1], in assay [3], in [5], in [6], in assay [7] and in assay [8] was “inactive” in each case. Also, the Potency result in assay [9] and in assay [10] was “inactive” each time. Further, in assay [4], the max response is -24.8%.

For the compound `c1cc(N(CC2CO2)CC2CO2)ccc1Cc1ccc(N(CC2CO2)CC2CO2)cc1` (stereo unspecified), the Potency is 49 µM (active) in assay [1], 43.6 µM (active) in [2] and 24.5 µM (active) in assay [4]. Moreover, the Potency entry in assay [5], in assay [6] and in assay [10] was “inactive” in each case.

As to `O=Cc1c2ccccc2c(Cl)c2ccccc12`, the Potency result in assay [1], in assay [3], in assay [5], in assay [6], in assay [7] and in [8] was “inactive” in each case. In [9], the Potency result is “inactive”.

Consider `Cc1cccc(N(C)C(=S)Oc2ccc3c(c2)CCC3)c1`, for which the Potency result in assay [1], in [3], in [5], in [6], in assay [7] and in [8] was “inactive” in each case. Also, the Potency result in assay [9] was “inactive”. Moreover, the max response in assay [4] was -16.2%.

As to `CCOC(=O)c1ccccc1C(=C1C=C(Br)C(=O)C(Br)=C1)c1cc(Br)c(O)c(Br)c1`, the Potency entry in assay [1], in assay [3], in [5], in assay [6], in [7] and in [8] was “inactive” each time. For the same compound, in [9], the Potency entry is “inactive”.

For the compound `CCN(CC)CCNC(=O)COc1ccc(OC)cc1`, the Potency result in [1], in [3], in [5], in assay [6], in assay [7] and in assay [8] was “inactive” throughout. In addition, the Potency entry in assay [9] and in assay [10] was “inactive” throughout. In assay [4], the max response is 13.7%.
